Outcome and AC50 data for 12 compounds are collected here from PubChem BioAssay (EPA / NIEHS).

The nature of assay [1]: CCTE_Harrill_HTTr_Viability_DMEM_6hr: (Pilot) CCTE's 6-hour Cell Viability Assessment for the High-Throughput Transcriptomics (HTTr) Platform, in MCF-7 cells cultured in DMEM + 10% fetal bovine serum, Harrill Lab (AID 2283973). In short, it runs like this:
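MCF-7 cells in DMEM + 10% FBS, eight-point dilution series, 6 h exposure. Membrane integrity by propidium iodide exclusion with high-content imaging; bidirectional fit versus DMSO.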

The nature of assay [2]: CCTE_Harrill_HTTr_Viability_DMEM_12hr: (Pilot) CCTE's 12-hour Cell Viability Assessment for the High-Throughput Transcriptomics (HTTr) Platform, in MCF-7 cells cultured in DMEM + 10% fetal bovine serum, Harrill Lab (AID 2283974). The gist of the method:
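MCF-7 cells in DMEM + 10% FBS exposed 12 h to an eight-point dilution series; membrane integrity scored by propidium iodide exclusion with high-content imaging, bidirectional fitting versus DMSO.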

The nature of assay [3]: CCTE_Harrill_HTTr_Viability_DMEM_24hr: (Pilot) CCTE's 24-hour Cell Viability Assessment for the High-Throughput Transcriptomics (HTTr) Platform, in MCF-7 cells cultured in DMEM + 10% fetal bovine serum, Harrill Lab (AID 2283975). The gist of the method: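 MCF-7 cells in DMEM with 10% FBS exposed for 24 hours to an eight-point dilution series. Membrane integrity by propidium iodide exclusion with high content imaging; bidirectional fit against DMSO.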

The nature of assay [4]: CCTE_Harrill_HTTr_Viability_PRF_DMEM_6hr: (Pilot) CCTE's 6-hour Cell Viability Assessment for the High-Throughput Transcriptomics (HTTr) Platform, in MCF-7 cells cultured phenol red-free DMEM + 10% charcoal-stripped fetal bovine serum, Harrill Lab (AID 2283976). In short, it runs like this:
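MCF-7 cells in phenol red-free DMEM with 10% charcoal-stripped FBS exposed 6 hours to an eight-point dilution series. Propidium iodide exclusion imaged; curves fitted bidirectionally against DMSO.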

The nature of assay [5]: CCTE_Harrill_HTTr_Viability_PRF_DMEM_12hr: (Pilot) CCTE's 12-hour Cell Viability Assessment for the High-Throughput Transcriptomics (HTTr) Platform, in MCF-7 cells cultured in phenol red-free DMEM + 10% charcoal-stripped fetal bovine serum, Harrill Lab (AID 2283977). The gist of the method:
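MCF-7 cells in phenol red-free DMEM with 10% charcoal-stripped FBS exposed 12 hours to an eight-point dilution series. Viability assessed by high-content imaging of propidium iodide exclusion; bidirectional fit versus DMSO.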

The nature of assay [6]: CCTE_Harrill_HTTr_Viability_PRF_DMEM_24hr: (Pilot) CCTE's 24-hour Cell Viability Assessment for the High-Throughput Transcriptomics (HTTr) Platform, in MCF-7 cells cultured in phenol red-free DMEM + 10% charcoal-stripped fetal bovine serum, Harrill Lab (AID 2283980). The gist of the method:
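MCF-7 cells in phenol red-free DMEM with 10% charcoal-stripped FBS, eight-point dilution series, 24 h exposure. Membrane integrity by propidium iodide exclusion with high content imaging; bidirectional fit vs DMSO.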

Assay [7] can be described thus: CCTE_Harrill_HTTr_Apoptosis_DMEM_6hr: (Pilot) CCTE's 6-hour Apoptosis Assessment for the High-Throughput Transcriptomics (HTTr) Platform, in MCF-7 cells cultured in DMEM + 10% fetal bovine serum, Harrill Lab (AID 2283981). In short, it runs like this:
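Caspase-3/7 activation read by high content imaging with CellEvent Caspase 3/7 Green in MCF-7 cells (DMEM + 10% FBS), 6 h after dosing; eight-point dilution series. Bidirectional fitting relative to DMSO baseline.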

Assay [8] is described as follows: CCTE_Harrill_HTTr_Apoptosis_DMEM_12hr: (Pilot) CCTE's 12-hour Apoptosis Assessment for the High-Throughput Transcriptomics (HTTr) Platform, in MCF-7 cells cultured in DMEM + 10% fetal bovine serum, Harrill Lab (AID 2283982). The gist of the method:
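MCF-7 cells in DMEM + 10% FBS, exposed 12 h to an eight-point dilution series; caspase-3/7 activation imaged with CellEvent Green. Bidirectional fit versus DMSO.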

Assay [9] is described as follows: CCTE_Harrill_HTTr_Apoptosis_DMEM_24hr: (Pilot) CCTE's 24-hour Apoptosis Assessment for the High-Throughput Transcriptomics (HTTr) Platform, in MCF-7 cells cultured in DMEM + 10% fetal bovine serum, Harrill Lab (AID 2283983). The gist of the method: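 MCF-7 cells in DMEM + 10% FBS, eight-point dilution series, 24 h exposure. Caspase-3/7 activation imaged by high-content imaging with CellEvent Caspase 3/7 Green. Bidirectional curve fitting against DMSO baseline.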

Assay [10] can be described thus: CCTE_Harrill_HTTr_Apoptosis_PRF_DMEM_6hr: (Pilot) CCTE's 6-hour Apoptosis Assessment for the High-Throughput Transcriptomics (HTTr) Platform, in MCF-7 cells cultured phenol red-free DMEM + 10% charcoal-stripped fetal bovine serum, Harrill Lab (AID 2283984). In short, it runs like this:
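MCF-7 cells in phenol red-free DMEM + 10% charcoal-stripped FBS, eight-point dilution series, 6 h exposure. Caspase-3/7 activation imaged by high-content imaging with CellEvent Caspase 3/7 Green; bidirectional fit versus DMSO baseline.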

Assay [11] in a line: CCTE_Harrill_HTTr_Apoptosis_PRF_DMEM_12hr: (Pilot) CCTE's 12-hour Apoptosis Assessment for the High-Throughput Transcriptomics (HTTr) Platform, in MCF-7 cells cultured in phenol red-free DMEM + 10% charcoal-stripped fetal bovine serum, Harrill Lab (AID 2283985). In short, it runs like this: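 MCF-7 cells in phenol red-free DMEM with 10% charcoal-stripped FBS, eight-point dilution series, 12 h exposure. Caspase-3/7 activation imaged by high content imaging with CellEvent Green reagent; bidirectional fit vs DMSO.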

Assay [12] in a line: CCTE_Harrill_HTTr_Apoptosis_PRF_DMEM_24hr: (Pilot) CCTE's 24-hour Apoptosis Assessment for the High-Throughput Transcriptomics (HTTr) Platform, in MCF-7 cells cultured in phenol red-free DMEM + 10% charcoal-stripped fetal bovine serum, Harrill Lab (AID 2283986). The gist of the method:
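MCF-7 cells in phenol red-free DMEM with 10% charcoal-stripped FBS, exposed 24 h across an eight-point dilution series. Caspase-3/7 activation imaged with CellEvent Green by high content imaging; bidirectional fitting against DMSO.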

Another assay deals with DIO1 (gene 1733). Put plainly: CCTE_GLTED_hDIO1: CCTE's human Deiodinase 1 (DIO1) Inhibition Assay, Great Lakes Toxicology and Ecology Division (GLTED) Lab (AID 2283987; active means hit-call score of the fitted dose curve at least 0.9, where 1 is the maximum;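 further: isolated human DIO1 enzyme in a cell-free setup rather than cells; enzyme activity read as free iodide liberated from substrate via Sandell-Kolthoff colorimetry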). In short, it runs like this:
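Inhibition read as reduced iodide release: after 3 h of human DIO1 with chemical, free iodide is quantified colorimetrically (Sandell-Kolthoff cerium/arsenic reaction). Triplicate plates, DMSO baseline.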

A short description of assay [13]: TOX21_TRB_BLA_Antagonist_Followup_viability: Viability Assessment in the Tox21 Thyroid Hormone Receptor beta Antagonism Beta-lactamase (BLA) Follow-Up Assay (AID 2283961; active means hit-call score of the fitted dose curve at least 0.9, where 1 is the maximum). In short, it runs like this:
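ATP-based CellTiter-Glo luminescence (30 min, room temperature) run in the same wells as the TRβ-bla readout. Cells: GeneBLAzer HEK293T expressing GAL4-TRβ LBD, exposed 18 h at 37C to compounds at 11 concentrations in triplicate, stripped-serum medium.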

Assay [14] deals with THRB (gene 7068) (UniProt P10828). Put plainly: TOX21_TRB_COA_Antagonist_Followup_ratio: Tox21 Thyroid Hormone Receptor beta Antagonism through Coactivator Recruitment Follow-Up Assay, Ratio (AID 2283967; active means hit-call score of the fitted dose curve at least 0.9, where 1 is the maximum). In short, it runs like this:
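Test compound was incubated with 5.0 nM GST-TRβ LBD in 0.10% BSA. Then 200 nM fluorescein-SRC-2 peptide and 2 nM terbium anti-GST antibody were added. TR-FRET (520:495 nm) was measured and normalized to DMSO and T3 controls.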

The target in assay [15] is Retinoic acid receptor RXR-alpha (Homo sapiens) (UniProt P19793). Put plainly: TOX21_TR_RXR_BLA_Antagonist_Followup_ratio: Tox21 Thyroid Hormone Receptor beta Retinoid X Receptor alpha (RXRa) Antagonism Beta-lactamase (BLA) Follow-Up Assay, Ratio (AID 2283972; active means hit-call score of the fitted dose curve at least 0.9, where 1 is the maximum). In short, it runs like this: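 After 5 h attachment at 37C, HEK293T RXRa-bla cells (2,500/well, 2% charcoal-stripped FBS, no phenol red) received compounds at 11 concentrations in triplicate for 16 h. Beta-lactamase read as 460:530 nm ratio after 2 h RT substrate loading.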
Retinoic acid receptor RXR-alpha (Homo sapiens), sequence (P19793 whole entry, looked up): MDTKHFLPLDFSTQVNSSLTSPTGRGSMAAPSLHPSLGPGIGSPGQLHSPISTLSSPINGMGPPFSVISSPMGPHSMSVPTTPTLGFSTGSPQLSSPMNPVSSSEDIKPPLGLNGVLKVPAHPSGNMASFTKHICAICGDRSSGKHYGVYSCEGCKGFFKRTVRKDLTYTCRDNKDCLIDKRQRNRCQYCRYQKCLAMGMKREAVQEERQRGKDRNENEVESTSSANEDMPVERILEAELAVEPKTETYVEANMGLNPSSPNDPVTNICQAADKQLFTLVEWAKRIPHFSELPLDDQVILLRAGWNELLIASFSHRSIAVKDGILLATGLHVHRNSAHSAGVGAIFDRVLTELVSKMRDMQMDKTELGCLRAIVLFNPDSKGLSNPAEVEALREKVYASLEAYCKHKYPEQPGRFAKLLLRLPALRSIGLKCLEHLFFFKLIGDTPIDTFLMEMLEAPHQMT

A short description of assay [16]: TOX21_TR_RXR_BLA_Antagonist_Followup_viability: Viability Assessment in the Tox21 Thyroid Hormone Receptor beta Retinoid X Receptor alpha (RXRa) Antagonism Beta-lactamase (BLA) Follow-Up Assay (AID 2283979; active means hit-call score of the fitted dose curve at least 0.9, where 1 is the maximum). In short, it runs like this:
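Follow-up compounds (11 concentrations, triplicate) were incubated 16 h at 37C/5% CO2 with HEK293T RXRa-bla cells seeded at 2,500/well in charcoal-stripped-serum medium. ATP content by CellTiter-Glo luminescence gave viability; curves fitted in both directions against DMSO.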

The target in assay [17] is THRB (gene 7068) (UniProt P10828). Put plainly: TOX21_TRB_COA_Agonist_Followup_ratio: Tox21 Thyroid Hormone Receptor beta Agonism through Coactivator Recruitment Follow-Up Assay, Ratio (AID 2283963). The gist of the method:
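Agonism is measured as coactivator recruitment in a purified-protein TR-FRET format, using GST-TRβ LBD at 5.0 nM, fluorescein-SRC-2 peptide at 200 nM and Tb-labeled anti-GST antibody at 2 nM. Values are 520:495 nm ratios relative to DMSO (0%) and T3 (100%).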

In assay [18] the target is Retinoic acid receptor RXR-alpha (Homo sapiens) (UniProt P19793). Put plainly: TOX21_TR_RXR_BLA_Agonist_Followup_ratio: Tox21 Thyroid Hormone Receptor beta Retinoid X Receptor alpha (RXRa) Agonism Beta-lactamase (BLA) Follow-Up Assay, Ratio (AID 2283968; active means hit-call score of the fitted dose curve at least 0.9, where 1 is the maximum). The gist of the method: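 HEK293T RXRa-bla, qHTS; cpd 11-pt conc. in triplicate, 16 h 37C/5% CO2; CCF4-AM 2 h RT; ratio 460:530 nm; agonist direction vs DMSO; 9-cis retinoic acid as positive control.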

Assay [19] in a line: TOX21_TR_RXR_BLA_Agonist_Followup_viability: Viability Assessment in the Tox21 Thyroid Hormone Receptor beta Retinoid X Receptor alpha (RXRa) Agonism Beta-lactamase (BLA) Follow-Up Assay (AID 2283970; active means hit-call score of the fitted dose curve at least 0.9, where 1 is the maximum). In short, it runs like this: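 Cells: HEK293T RXRa-UAS-bla, 2,500/well; medium phenol red-free DMEM + 2% charcoal-stripped FBS; 16h, 37C/5% CO2; qHTS concentration series. Read: CellTiter-Glo luminescence (ATP); bidirectional fit, DMSO = baseline.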

Several values for one entry are separate records, joined by “and”; a condition that tells them apart may be missing. Equal entries are not always repeated. Results filed as inconclusive are left out. Activity calls are given as the source filed them. How the source made its calls, unless noted: active means hit-call score of the fitted dose curve at least 0.9, where 1 is the maximum; inactive means score below 0.9.

THRB (gene 7068), sequence (P10828 whole entry, looked up, the tested form may be a part): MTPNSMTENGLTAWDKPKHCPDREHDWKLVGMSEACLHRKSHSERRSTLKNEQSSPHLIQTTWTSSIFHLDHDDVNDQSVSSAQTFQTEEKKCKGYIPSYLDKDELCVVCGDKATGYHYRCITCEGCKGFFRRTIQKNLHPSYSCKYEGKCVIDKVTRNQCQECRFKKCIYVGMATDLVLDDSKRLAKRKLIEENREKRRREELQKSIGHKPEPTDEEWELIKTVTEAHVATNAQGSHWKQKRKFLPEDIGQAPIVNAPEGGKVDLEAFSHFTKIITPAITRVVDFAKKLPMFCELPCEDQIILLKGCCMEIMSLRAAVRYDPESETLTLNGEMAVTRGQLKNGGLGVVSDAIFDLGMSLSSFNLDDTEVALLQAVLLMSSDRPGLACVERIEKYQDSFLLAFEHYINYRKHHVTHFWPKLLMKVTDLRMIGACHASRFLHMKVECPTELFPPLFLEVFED

For the compound `CCNc1nc(Cl)nc(NC(C)(C)C#N)n1`, the result in [1], in assay [2], in [3], in assay [4], in [5] and in assay [6] was inactive. The result in [7], in [8], in assay [9], in assay [10], in [11] and in [12] was inactive.
The AC50 is the concentration at which the activity in the assay is half-maximal. Regarding `CC[C@H](C)[C@H]1O[C@]2(C=C[C@@H]1C)C[C@@H]1C[C@@H](C/C=C(\C)[C@@H](O[C@H]3C[C@H](OC)[C@@H](O[C@H]4C[C@H](OC)[C@@H](NC)[C@H](C)O4)[C@H](C)O3)[C@@H](C)/C=C/C=C3\CO[C@@H]4[C@H](O)C(C)=C[C@@H](C(=O)O1)[C@]34O)O2`, the AC50 in the assay on DIO1 (gene 1733) is 26 µM (active).
Still for that read-out and setting: then `O=[N+]([O-])c1cc(C(F)(F)F)c(Cl)c([N+](=O)[O-])c1Nc1ncc(C(F)(F)F)cc1Cl`, with 19.4 µM (active); and `CCCOCC(=Nc1ccc(Cl)cc1C(F)(F)F)n1ccnc1`, with 16.2 µM (active); and `CN(C)[C@@H]1C(=O)C(C(N)=O)=C(O)[C@@]2(O)C(=O)C3=C(O)c4c(O)cccc4[C@@](C)(O)[C@H]3[C@H](O)[C@@H]12`, with 29.8 µM (active) and 15.9 µM (active) and 27.1 µM (active).
As for `C=C(C)[C@H]1Cc2c(ccc3c2O[C@@H]2COc4cc(OC)c(OC)cc4[C@@H]2C3=O)O1`, the AC50 in assay [13] was 6.16 µM (active); in assay [3], 0.0311 µM (active); in [6] it was 0.0246 µM (active). Moreover, the result (with THRB (gene 7068) [14]; in assay [15]; in assay [1]; in assay [2]; in [4]; in [5]) was inactive. Moreover, the compound was called inactive in [16], in [7], in assay [8], in assay [9], in [10] and in assay [11]. For the same compound, the outcome in assay [12] was inactive.
With `CON=C(C(=O)OC)c1ccccc1CON=C(C)c1cccc(C(F)(F)F)c1`, the call (in assay [13]; with THRB (gene 7068) [14]; in assay [15]; in [1]; in assay [2]; in assay [3]) was inactive. Also, the result in assay [4], in [5], in assay [16], in assay [6], in [7] and in [8] was inactive. In addition, the result in assay [9], in [10], in assay [11] and in assay [12] was inactive.
Consider `CC(C1CC1)C(O)(Cn1cncn1)c1ccc(Cl)cc1` (centres undefined), for which the result in [1], in assay [2], in assay [3], in assay [4], in assay [5] and in assay [6] was inactive. Besides, the outcome in assay [7], in assay [8], in [9], in [10], in assay [11] and in [12] was inactive.
Regarding `CCc1cccc(C)c1N(C(=O)CCl)C(C)COC` (centres undefined), the AC50 in the assay with DIO1 (gene 1733) was 64.2 µM (active).
On to `CCOC(=O)CC(SP(=O)(OC)OC)C(=O)OCC` (centres undefined), for which the compound was classed as inactive in the assay with DIO1 (gene 1733).
On to `CSC1=N[C@@](C)(c2ccccc2)C(=O)N1Nc1ccccc1`, for which the compound was classed as inactive (in assay [13]; with THRB (gene 7068) [14]; in assay [15]; in assay [16]).
For `C[N+]1(C)CCCCC1`, the outcome (in the assay with THRB (gene 7068) [17]; in assay [18]; in assay [19]) was inactive.
